From the supplement of paper PMC12645437, “Orthogonal IMiD-Degron Pairs Induce Selective Protein Degradation in Cells” (ACS Chemical Biology, 2025)
The full ranking holds about 8,300 sequences; the median of “log2 fold change of degron read counts, EGFP-low vs EGFP+ sorted cells (limma voom), compound-induced degradation” is about -1.1, and the highest 2% start at about 3.2. The sample as a whole holds a higher share of the highest values than the screen did.

T1: CRBN, Q96SW2
T1 chain: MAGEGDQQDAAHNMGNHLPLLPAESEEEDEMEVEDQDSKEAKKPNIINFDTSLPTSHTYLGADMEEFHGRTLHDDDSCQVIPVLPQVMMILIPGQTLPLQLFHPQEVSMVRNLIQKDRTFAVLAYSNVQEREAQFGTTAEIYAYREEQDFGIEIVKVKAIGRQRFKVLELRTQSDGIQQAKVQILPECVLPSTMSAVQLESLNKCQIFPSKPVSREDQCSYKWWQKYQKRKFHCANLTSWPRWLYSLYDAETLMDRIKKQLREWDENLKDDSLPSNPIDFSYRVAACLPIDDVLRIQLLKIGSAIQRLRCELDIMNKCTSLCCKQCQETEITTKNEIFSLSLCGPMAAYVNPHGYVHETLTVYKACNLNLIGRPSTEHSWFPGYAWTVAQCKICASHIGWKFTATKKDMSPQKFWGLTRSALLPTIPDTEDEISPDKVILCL


Target: T1, CRBN, Q96SW2
Experiment: log2 fold change of degron read counts, EGFP-low vs EGFP+ sorted cells (limma voom), compound-induced degradation; higher = more compound-induced degradation of the degron-EGFP fusion; degrons are variants of IKZF1/3 zinc finger 2; compound dose not given here
Conditions: Jurkat, 18 h
Procedure: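 Pooled library of 8380 IKZF3 ZF2 degron mutants (positions 146-167 varied within the IKZF3 130-189 degron; only the varied core is printed, flanks not printed) fused to EGFP with IRES-mCherry, lentivirally expressed in Jurkat cells. mCherry+ cells were treated with one IMiD compound for 18 h (dose not stated) and FACS-sorted into EGFP-low and EGFP+ populations. Degron sequences were counted by NGS, and log2FC (EGFP-low vs EGFP+) was estimated by limma voom over 3 biological replicates.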

[1] = compound: compound 19 (5-tert-butyl-thalidomide)
[2] = compound: compound 22 (5-morpholino-thalidomide)
[3] = compound: compound 33 (diphenyl IMiD analogue)
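Note: pooled lentiviral library of zinc finger degron-EGFP fusions in mCherry-positive Jurkat cells, FACS-sorted after compound exposure, with degron abundance counted by next-generation sequencing.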

| Sequence | log2 fold change of degron read counts [1] | log2 fold change of degron read counts [2] | log2 fold change of degron read counts [3] | log2 fold change of degron read counts (compound: thalidomide) |
| --- | --- | --- | --- | --- |
| FDCEVCGAYFTQKGNLLRHIKL [46F_47D_49E_50V_52G_53A_54Y_55F_67L_, Q9UKT9] | -0.638 | -1.5 | -0.115 | -0.462 |
| LVCNQCGFTCTQKGNLLRHIKL [46L_47V_49N_50Q_52G_53F_54T_55C_67L_, Q9UKT9] | -2.33 | -3.26 | -0.847 | -1.21 |
| FLCNQCGHSFTQKGNLLRHIKL [46F_47L_49N_50Q_52G_53H_54S_55F_67L_, Q9UKT9] | -2.63 | -2.99 | -3.12 | -2.74 |
| FACEICGRIFTQKGNLLRHIKL [46F_47A_49E_50I_52G_53R_54I_55F_67L_, Q9UKT9] | 0.366 | -1.59 | -1.49 | -1.01 |
| FVCDICGANFTQKGNLLRHIKL [46F_47V_49D_50I_52G_53A_54N_55F_67L_, Q9UKT9] | -0.564 | 1.47 | 0.815 | 1.12 |
| FKCPICGRQFTQKGNLLRHIKL [46F_47K_49P_50I_52G_53R_54Q_55F_67L_, Q9UKT9] | -2.24 | -2.58 | -2.12 | -0.821 |
| LRCPICGFSCTQKGNLLRHIKL [46L_47R_49P_50I_52G_53F_54S_55C_67L_, Q9UKT9] | 2.24 | 1.9 | 2.44 | 2.71 |
| LFCPICGFECTQKGNLLRHIKL [46L_47F_49P_50I_52G_53F_54E_55C_67L_, Q9UKT9] | 2.8 | 2.89 | 1.47 | 0.989 |
| LFCPICGFSCTQKGNLLRHIKL [46L_47F_49P_50I_52G_53F_54S_55C_67L_, Q9UKT9] | 3.55 | 3.56 | 2.79 | 2.78 |
| LCCPICGFSCTQKGNLLRHIKL [46L_47C_49P_50I_52G_53F_54S_55C_67L_, Q9UKT9] | 2.83 | 3.15 | 3 | 3.11 |
| LNCPICGFSCTQKGNLLRHIKL [46L_47N_49P_50I_52G_53F_54S_55C_67L_, Q9UKT9] | 2.9 | 2.01 | 1.38 | 2 |
| LVCPICGFSCTQKGNLLRHIKL [46L_47V_49P_50I_52G_53F_54S_55C_67L_, Q9UKT9] | 2.25 | 3.63 | 2.38 | 3.59 |
| FQCEICGRNFTQKGNLLRHIKL [46F_47Q_49E_50I_52G_53R_54N_55F_67L_, Q9UKT9] | -2.38 | -2.7 | -0.772 | 0.915 |
| FACPQCGAHFTQKGNLLRHIKL [46F_47A_49P_50Q_52G_53A_54H_55F_67L_, Q9UKT9] | 0.167 | -2 | -1.13 | -1.72 |
| FRCPQCGAYFTQKGNLLRHIKL [46F_47R_49P_50Q_52G_53A_54Y_55F_67L_, Q9UKT9] | -1.85 | -1.73 | -0.273 | -0.427 |
| FVCNICGAPFTQKGNLLRHIKL [46F_47V_49N_50I_52G_53A_54P_55F_67L_, Q9UKT9] | 1.87 | 3.32 | 2.44 | 3.33 |
| FVCNQCGAPFTQKGNLLRHIKL [46F_47V_49N_50Q_52G_53A_54P_55F_67L_, Q9UKT9] | -1.48 | 0.603 | -0.000403 | 0.468 |
| FYCNICGAPFTQKGNLLRHIKL [46F_47Y_49N_50I_52G_53A_54P_55F_67L_, Q9UKT9] | 3.87 | 3.54 | 2.43 | 1.04 |
| FLCNICGAPFTQKGNLLRHIKL [46F_47L_49N_50I_52G_53A_54P_55F_67L_, Q9UKT9] | 1.46 | 1.8 | 2.1 | 2.49 |
| FTCNICGAPFTQKGNLLRHIKL [46F_47T_49N_50I_52G_53A_54P_55F_67L_, Q9UKT9] | 2.03 | 3.03 | 2.21 | 2.73 |
| FICNICGAPFTQKGNLLRHIKL [46F_47I_49N_50I_52G_53A_54P_55F_67L_, Q9UKT9] | 1.31 | 3.43 | 2.32 | 2.76 |
| FNCNICGAPFTQKGNLLRHIKL [46F_47N_49N_50I_52G_53A_54P_55F_67L_, Q9UKT9] | 3.04 | 1.9 | 0.574 | 0.97 |
| FECNICGAPFTQKGNLLRHIKL [46F_47E_49N_50I_52G_53A_54P_55F_67L_, Q9UKT9] | 0.92 | -1.22 | 0.793 | 1.96 |
| FRCNICGAPFTQKGNLLRHIKL [46F_47R_49N_50I_52G_53A_54P_55F_67L_, Q9UKT9] | 2.88 | 3.49 | 3.05 | 3.38 |
| FRCEICGRPFTQKGNLLRHIKL [46F_47R_49E_50I_52G_53R_54P_55F_67L_, Q9UKT9] | -0.208 | 1.72 | 2.22 | 2.06 |
| FNCPICGHTFTQKGNLLRHIKL [46F_47N_49P_50I_52G_53H_54T_55F_67L_, Q9UKT9] | -2.31 | -2.29 | -2.08 | -2.24 |
| FFCEICGRSFTQKGNLLRHIKL [46F_47F_49E_50I_52G_53R_54S_55F_67L_, Q9UKT9] | 0.599 | 0.147 | -0.0546 | -0.893 |
| FNCEQCGACFTQKGNLLRHIKL [46F_47N_49E_50Q_52G_53A_54C_55F_67L_, Q9UKT9] | -1.28 | -2.78 | -2.07 | -2.41 |
